# Activity calls are given as the source filed them.
# Columns and labels:
# [1] = small molecules captured by biotinylated probe aFSTL3 – biochemical, small-molecule microarray, fluorescence 635/667, stem cell growth factor project, primary screen (AID 1064); details: higher = more signal;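 note: measures binding of the biotinylated anti-FSTL3 antibody to printed compounds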
# [2] = binders from COS7 lysate, DM2A8 probe, primary screen, torsin A project, cell lysate, small-molecule microarray, fluorescence 635/667 (AID 1065); details: higher = more signal, COS7 lysate expressing mutant human TOR1A
# [3] = small molecules captured by biotinylated probe aFGF2 – biochemical, small-molecule microarray, fluorescence 635/667, stem cell growth factor project, primary screen (AID 1067); details: higher = more signal;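 note: measures binding of biotinylated aFGF2 protein to printed compounds on slides; z-score merges feature fluorescence and signal-to-noise across triplicate slides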
# [4] = small molecules captured by biotinylated probe aFGF10 – biochemical, small-molecule microarray, fluorescence 635/667, stem cell growth factor project, primary screen (AID 1071); details: higher = more signal;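 note: score merges 667 nm spot intensity and signal to noise from triplicate slides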
# [5] = target: Neurogenic locus notch homolog protein 2 (Homo sapiens) (UniProt Q04721); test: small molecules binding Notch2 protein – biochemical, small-molecule microarray, 635 nm fluorescence, stem cell growth factors, primary screen (AID 1073); details: higher = more signal
# [6] = target: Pro-neuregulin-1, membrane-bound isoform (Homo sapiens) (UniProt Q02297); test: small molecules binding neuregulin-1 protein – biochemical, small-molecule microarray, fluorescence 635/667, psychiatric disease protein project, primary screen (AID 1075); details: NRG1 binding, 635 nm fluorescence, higher = more signal;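 note: score combines 667 nm spot fluorescence with signal to noise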
# [7] = tested on: Neuregulin-1 EGF-like domain; test: small molecules binding NRG1 EGF domain – biochemical, small-molecule microarray, 635 nm fluorescence, primary screen (AID 1081); details: higher = more signal;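 note: binding of the protein to compounds printed on small-molecule microarray slides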
# [8] = FRG1 expression reporter modulators in myotubes – cell-based, C2C12 myotubes, firefly/Renilla luciferase, luminescence, FRG1 inhibition for FSHD, primary screen (AID 1084); details: FRG1 promoter luciferase, higher = more signal, called active from +8 up or from −8 down
# [9] = small molecules captured by biotinylated probe aFST – biochemical, small-molecule microarray, fluorescence 635/667, stem cell growth factor project, primary screen (AID 1086); details: higher = more signal;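 note: score merges 667 nm fluorescence with signal-to-noise of each printed compound spot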
# [10] = binders of probe aHhip on microarray, primary screen, stem cell growth factor project, biochemical, small-molecule microarray, fluorescence 635/667 (AID 1087); details: higher = more signal;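 note: score merges spot fluorescence at 667nm with spot signal to noise ratio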
# [11] = tested on: PRMT1 (protein arginine N-methyltransferase 1); test: small molecules binding arginine methyltransferase PRMT1 – biochemical, small-molecule microarray, 635 nm fluorescence, primary screen (AID 1088); details: higher = more signal;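 note: binding of Prmt1 protein to compounds spotted on small-molecule microarray slides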
# [12] = growth effects on S. cerevisiae YJM789 – YJM789 clinical isolate, OD600, 24 h, basal, primary screen (AID 1089); details: higher = more signal, called active from +8 up or from −8 down;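 note: growth of clinical yeast isolate S. cerevisiae YJM 789 seeded 1000 cells per well; test concentration not given here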
# [13] = S. pombe growth modifiers, basal conditions – strain 972, OD600, 24 h, no modulator, primary screen (AID 1090);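 note: basal condition with compound alone and no growth modifier present; test concentration not given here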; details: S. pombe 972 growth, higher = more signal, called active from +8 up or from −8 down
# [14] = budding yeast growth modifiers under rapamycin – strain BY4716, OD600, 96 h, primary screen (AID 1091); note: test concentration not given here; details: S. cerevisiae BY4716 + rapamycin, higher = more signal, called active from +8 up or from −8 down
# [15] = target: Torsin-1A-interacting protein 2 (Homo sapiens) (UniProt Q8NFQ8); test: small molecules binding lysate-expressed LULL1 – cell lysate, human LULL1 lysate, 635/667 nm fluorescence, primary screen (AID 1092); details: small-molecule microarray, hLULL1 lysate binding, 635 nm fluorescence; higher = more signal;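 note: probe is lysate of COS7 cells overexpressing human LULL1; score merges per-feature 667 nm fluorescence with signal-to-noise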
# [16] = optical density change of DRC41 E. coli – strain DRC41, OD650, 24 h, E. coli filamentation project, primary screen (AID 1093);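 note: MC1000 strain lacking acrAB efflux and sulA so SOS filamentation is blocked; test concentration not given here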; details: E. coli DRC41 growth, higher = more signal, called active from +8 up or from −8 down
# [17] = probe aLefty2 binding to arrayed compounds – biochemical, biotinylated probe, 635/667 nm fluorescence, primary screen (AID 1094); details: small-molecule microarray, higher = more signal;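 note: score merges spot fluorescence near 667 nm with spot signal-to-noise ratio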
# [18] = tested on: Noggin (protein binding on small-molecule microarray); test: small molecules binding Noggin protein – biochemical, 635/667 nm fluorescence, primary screen (AID 1095); details: 635 nm fluorescence, higher = more signal;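 note: score merges 667 nm feature fluorescence with signal to noise over triplicate slides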
# [19] = target: Neurogenic locus notch homolog protein 3 (Homo sapiens) (UniProt Q9UM47); test: small molecules binding NOTCH3 protein – biochemical, 635/667 nm fluorescence, primary screen (AID 1096); details: small-molecule microarray, 635 nm fluorescence, higher = more signal
# [20] = probe aEGFR binding to arrayed compounds – biochemical, biotinylated probe, 635/667 nm fluorescence, primary screen (AID 1097); details: small-molecule microarray, higher = more signal;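 note: probe is a biotinylated anti-EGFR antibody binding compounds printed on slides; score combines fluorescence near 667 nm and signal to noise of each spot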
# Pro-neuregulin-1, membrane-bound isoform (Homo sapiens), sequence (Q02297 whole entry, looked up, the tested form may be a part, canonical isoform): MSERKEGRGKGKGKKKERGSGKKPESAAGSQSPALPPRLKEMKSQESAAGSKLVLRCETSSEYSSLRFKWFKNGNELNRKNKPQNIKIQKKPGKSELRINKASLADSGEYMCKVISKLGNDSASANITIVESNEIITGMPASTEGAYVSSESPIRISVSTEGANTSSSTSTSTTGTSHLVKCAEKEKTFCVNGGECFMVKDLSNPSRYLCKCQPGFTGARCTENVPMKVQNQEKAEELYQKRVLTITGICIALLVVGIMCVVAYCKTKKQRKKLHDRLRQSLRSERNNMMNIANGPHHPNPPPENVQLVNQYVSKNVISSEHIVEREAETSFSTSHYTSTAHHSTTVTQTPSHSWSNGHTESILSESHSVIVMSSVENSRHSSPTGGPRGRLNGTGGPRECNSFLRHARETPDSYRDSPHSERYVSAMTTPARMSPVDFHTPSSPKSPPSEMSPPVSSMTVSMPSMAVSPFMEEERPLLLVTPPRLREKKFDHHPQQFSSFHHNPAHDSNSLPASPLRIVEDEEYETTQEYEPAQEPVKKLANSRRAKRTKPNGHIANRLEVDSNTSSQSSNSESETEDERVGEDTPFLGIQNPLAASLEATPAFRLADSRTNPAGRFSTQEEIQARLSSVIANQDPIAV
# Neurogenic locus notch homolog protein 3 (Homo sapiens), sequence (Q9UM47 whole entry, looked up): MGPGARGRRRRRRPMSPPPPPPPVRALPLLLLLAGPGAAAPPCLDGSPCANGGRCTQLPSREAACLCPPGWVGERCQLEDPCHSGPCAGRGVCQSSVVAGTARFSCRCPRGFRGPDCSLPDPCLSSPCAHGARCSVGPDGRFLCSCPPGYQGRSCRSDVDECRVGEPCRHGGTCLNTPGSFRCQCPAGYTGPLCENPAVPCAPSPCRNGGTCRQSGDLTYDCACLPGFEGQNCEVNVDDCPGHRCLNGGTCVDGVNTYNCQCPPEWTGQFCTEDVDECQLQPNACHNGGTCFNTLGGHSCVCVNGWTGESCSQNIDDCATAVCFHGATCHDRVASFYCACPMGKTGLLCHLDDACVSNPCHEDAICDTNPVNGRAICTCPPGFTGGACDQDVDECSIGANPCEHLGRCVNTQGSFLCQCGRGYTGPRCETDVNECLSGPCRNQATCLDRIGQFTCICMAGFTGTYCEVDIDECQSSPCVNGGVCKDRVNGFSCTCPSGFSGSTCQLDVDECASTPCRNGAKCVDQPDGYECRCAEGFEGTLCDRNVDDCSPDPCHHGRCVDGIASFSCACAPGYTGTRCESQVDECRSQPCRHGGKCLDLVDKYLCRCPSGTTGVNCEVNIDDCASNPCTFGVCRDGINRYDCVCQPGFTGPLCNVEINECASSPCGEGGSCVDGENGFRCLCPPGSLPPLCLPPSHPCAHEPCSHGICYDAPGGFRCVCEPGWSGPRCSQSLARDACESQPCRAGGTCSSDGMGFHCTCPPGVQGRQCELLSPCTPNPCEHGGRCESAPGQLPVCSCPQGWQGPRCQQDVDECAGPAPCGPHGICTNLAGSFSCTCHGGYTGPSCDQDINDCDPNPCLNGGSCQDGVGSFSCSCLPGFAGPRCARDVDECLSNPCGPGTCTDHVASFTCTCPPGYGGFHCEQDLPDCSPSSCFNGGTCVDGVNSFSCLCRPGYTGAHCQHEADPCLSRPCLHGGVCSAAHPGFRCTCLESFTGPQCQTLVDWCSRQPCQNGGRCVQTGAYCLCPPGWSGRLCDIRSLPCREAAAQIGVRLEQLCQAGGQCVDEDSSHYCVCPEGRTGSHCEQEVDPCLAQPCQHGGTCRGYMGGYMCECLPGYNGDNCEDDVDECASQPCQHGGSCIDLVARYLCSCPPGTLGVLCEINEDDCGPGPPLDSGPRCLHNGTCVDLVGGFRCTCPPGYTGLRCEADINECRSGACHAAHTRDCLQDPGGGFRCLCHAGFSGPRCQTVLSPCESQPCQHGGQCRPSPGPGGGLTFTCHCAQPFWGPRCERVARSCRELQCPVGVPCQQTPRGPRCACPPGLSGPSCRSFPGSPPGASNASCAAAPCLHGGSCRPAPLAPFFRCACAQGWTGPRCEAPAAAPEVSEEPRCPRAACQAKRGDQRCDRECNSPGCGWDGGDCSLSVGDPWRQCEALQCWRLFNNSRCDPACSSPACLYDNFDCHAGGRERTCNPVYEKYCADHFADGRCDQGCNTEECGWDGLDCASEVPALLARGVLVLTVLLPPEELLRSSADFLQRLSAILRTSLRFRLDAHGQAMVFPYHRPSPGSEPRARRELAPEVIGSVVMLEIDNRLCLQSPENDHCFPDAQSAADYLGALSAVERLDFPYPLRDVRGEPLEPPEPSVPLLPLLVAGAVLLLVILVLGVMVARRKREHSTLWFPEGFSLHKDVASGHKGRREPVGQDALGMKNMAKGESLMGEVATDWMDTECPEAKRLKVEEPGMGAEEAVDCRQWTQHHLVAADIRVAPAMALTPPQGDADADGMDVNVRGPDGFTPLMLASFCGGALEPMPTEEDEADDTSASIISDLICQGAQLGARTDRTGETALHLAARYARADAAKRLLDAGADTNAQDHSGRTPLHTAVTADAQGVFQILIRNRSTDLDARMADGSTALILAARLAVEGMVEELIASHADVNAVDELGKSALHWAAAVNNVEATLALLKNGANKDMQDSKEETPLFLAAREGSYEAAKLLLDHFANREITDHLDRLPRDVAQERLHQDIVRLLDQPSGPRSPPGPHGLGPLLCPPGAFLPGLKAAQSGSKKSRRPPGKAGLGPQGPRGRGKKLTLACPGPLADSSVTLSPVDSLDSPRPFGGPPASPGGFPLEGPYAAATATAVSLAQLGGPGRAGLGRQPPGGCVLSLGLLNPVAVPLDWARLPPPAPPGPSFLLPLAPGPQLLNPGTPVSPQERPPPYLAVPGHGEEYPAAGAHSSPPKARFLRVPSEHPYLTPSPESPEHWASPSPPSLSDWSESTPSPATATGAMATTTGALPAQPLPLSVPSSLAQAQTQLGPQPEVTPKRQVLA
# Torsin-1A-interacting protein 2 (Homo sapiens), sequence (Q8NFQ8 whole entry, looked up): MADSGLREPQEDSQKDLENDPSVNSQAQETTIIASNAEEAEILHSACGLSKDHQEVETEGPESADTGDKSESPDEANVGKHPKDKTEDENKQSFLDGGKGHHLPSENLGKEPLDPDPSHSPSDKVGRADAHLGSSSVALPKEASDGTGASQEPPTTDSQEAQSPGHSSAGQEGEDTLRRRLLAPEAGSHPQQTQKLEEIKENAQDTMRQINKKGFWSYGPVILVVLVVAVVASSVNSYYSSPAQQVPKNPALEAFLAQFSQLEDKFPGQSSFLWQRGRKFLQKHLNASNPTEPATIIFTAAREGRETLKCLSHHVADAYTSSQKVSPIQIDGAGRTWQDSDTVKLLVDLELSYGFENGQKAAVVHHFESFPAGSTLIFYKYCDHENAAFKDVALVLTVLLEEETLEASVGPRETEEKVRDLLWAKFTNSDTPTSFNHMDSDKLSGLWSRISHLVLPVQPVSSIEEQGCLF
Compound,composite z-score [1],composite z-score [2],composite z-score [3],composite z-score [4],composite z-score [5],composite z-score [6],composite z-score [7],z-score [8],composite z-score [9],composite z-score [10],composite z-score [11],z-score [12],z-score [13],z-score [14],composite z-score [15],z-score [16],composite z-score [17],composite z-score [18],composite z-score [19],composite z-score [20]
COCCCNC(=O)[C@@]1(CCS(=O)(=O)c2ccccc2)N=C(c2ccc(OCCCO)cc2)O[C@H]1c1ccccc1N=[N+]=[N-],0.205,2.1,0.137,1.17,1.48,1.7,1.23,1.72 (inactive),1.63,-0.0645,1.53,-1.2 (inactive),0.431 (inactive),1.36 (inactive),3.47,0.299 (inactive),0.155,0.908,1.07,0.0135
C=CCNC(=O)[C@@H]1[C@H]2C(=O)O[C@H](c3ccccc3)[C@H](c3ccccc3)N2[C@H](c2ccc(OCCO)cc2)[C@@]12C(=O)N(C(=O)OCCOC)c1ccc(C#CCNC(N)=O)cc12,0.204,0.672,-0.0502,0.399,1.25,0.748,1.1,0.635 (inactive),0.798,-0.0994,1.4,2.15 (inactive),-0.221 (inactive),3.97 (inactive),1.61,1.98 (inactive),0.0565,0.954,1.13,-0.0069
CCOC(=O)[C@H]1C/C=C/C[C@H](C(=O)OCC)C(=O)O[C@H]2[C@@H](OC)O[C@H](CO)[C@@H](OC(=O)c3ccc(Br)cc3)[C@@H]2OC1=O,0.0086,0.014,-0.0459,-0.0304,-0.0686,0.132,0.517,-0.0847 (inactive),-0.0976,0.0566,0.419,-0.436 (inactive),-0.316 (inactive),2.17 (inactive),0.796,-0.67 (inactive),-0.0653,0.197,0.415,-0.116
COC(=O)[C@@]1(Cc2ccccc2)[C@H]2c3cc(C(=O)N(C)C)n(CCc4c[nH]c5ccc(O)cc45)c3C[C@H]2CN1C(=O)c1ccccc1,0.808,-0.0685,0.0518,0.188,0.832,-0.198,1.29,0.688 (inactive),1.21,-0.191,0.937,-1.09 (inactive),1.25 (inactive),0.405 (inactive),3.11,0.488 (inactive),0.583,0.626,0.751,-0.0234
C=CCN(Cc1ccccc1)C(=O)C(c1cccs1)N(C(=O)/C=C\C(=O)O)c1ccc(CCOCCO)cc1 (stereo not given),0.146,-0.182,-0.176,-0.865,-1.84,0.718,0.0305,0.988 (inactive),-1.35,-0.134,-0.133,-1.22 (inactive),0.246 (inactive),-0.391 (inactive),-0.288,1.01 (inactive),-0.209,-1.51,-1.36,-0.32
[N-]=[N+]=Nc1ccccc1C[C@]1(C(=O)NCc2ccccc2)N=C(c2ccc(OCCCO)cc2)O[C@H]1c1ccccc1N=[N+]=[N-],-0.0447,0.288,0.189,0.218,1.49,1.6,1.06,-0.899 (inactive),0.726,-0.0672,1.52,0.422 (inactive),1.63 (inactive),4.87 (inactive),2.53,0.362 (inactive),0.292,0.358,1.04,-0.067
COc1ccc([Si](C)(C)[C@H]2[C@H](CCO)O[C@@]3(C(=O)N(Cc4ccccc4)c4ccc(N5CCCCC5=O)cc43)[C@@H]2C)cc1,-0.347,0.455,-0.0428,0.74,0.333,0.39,0.909,-2.44 (inactive),-0.227,-0.0645,1.56,0.296 (inactive),-0.158 (inactive),1.97 (inactive),1.9,0.587 (inactive),-0.17,1.23,0.932,-0.123
NC(=O)NCC#Cc1ccc2c(c1)[C@]1(C(=O)N2)[C@H](C(=O)O)[C@H]2C(=O)O[C@H](c3ccccc3)[C@H](c3ccccc3)N2[C@@H]1c1ccc(O)cc1,2.62,-0.0893,-0.0098,-0.135,0.053,0.441,-0.293,1.5 (inactive),1.83,0.182,0.167,0.0288 (inactive),-0.856 (inactive),-0.483 (inactive),0.68,-1.16 (inactive),0.883,0.758,0.767,0.0156
CC(C)(C)OC(=O)CC[C@]1(C(=O)NCCN2CCOCC2)COC(c2ccc(OCCCO)cc2)=N1,-0.254,0.883,0.0569,0.691,0.361,1.33,1.41,-0.783 (inactive),0.519,0.0623,1.47,0.57 (inactive),0.41 (inactive),-0.342 (inactive),3.4,0.99 (inactive),-0.0984,1.05,1.03,-0.0656
O=C1[C@@]23C=C(Br)[C@H](C[C@@H]2COC3)[C@]12CO2,-0.199,-0.582,-0.12,-0.536,-1.71,-0.279,-1.15,0.126 (inactive),-0.541,-0.0065,-1.63,-0.241 (inactive),-9 (active),0.403 (inactive),0.246,-0.366 (inactive),-0.14,-1.31,-1.5,-0.272
NCCCCCNC(=O)[C@H]1C[C@H]2C(=O)N3CCC[C@H]3C(=O)N2[C@H]1c1ccc(O)cc1,1.39,1.06,0.197,0.457,0.698,1.62,1.23,0.0225 (inactive),1.52,0.399,1.56,-0.948 (inactive),-0.283 (inactive),-0.507 (inactive),2.58,-0.346 (inactive),0.821,0.813,0.573,0.426
C=CCOC(=O)[C@H]1[C@@H]2C(=O)O[C@@H](c3ccccc3)[C@@H](c3ccccc3)N2[C@@H](c2ccc(OCCOC(=O)[C@@H]3C[C@@H]4C(=O)N5CCC[C@H]5C(=O)N4[C@@H]3c3cccc(OCCO)c3)cc2)[C@]12C(=O)Nc1ccc(I)cc12,-0.34,1.19,-0.104,0.397,0.373,1.05,1.31,0.984 (inactive),0.447,-0.12,1.56,0.151 (inactive),1.04 (inactive),2.23 (inactive),2.09,-0.443 (inactive),-0.117,1.86,1.08,0.0032

# Source: PubChem BioAssay
